The results in this text go back to PubChem BioAssay AID1445 (SRMLSC, 2008).

Usually inhibition stands for the drop in the measured response relative to a control, in per cent.

Hit rate of the full screen: of about 220,000 compounds, about 910 (0.41%) were called active. The sample holds actives, similar compounds and a random draw of the others, so the mix is not that of the screen. Potency and affinity values are given separately. Values without a mark were called inactive.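 Rule for the calls: active = primary inhibition above the hit cutoff, then over 50% inhibition at one or more dose response concentrations (cut at about 23% in these data, passing the limit was not always enough); inconclusive = conflicting primary data, or primary hits not chosen for dose response; inactive = low primary inhibition, or under 50% at every dose.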

Sequence of Aminopeptidase N (Plasmodium falciparum (isolate 3D7)) (O96935 whole entry, looked up): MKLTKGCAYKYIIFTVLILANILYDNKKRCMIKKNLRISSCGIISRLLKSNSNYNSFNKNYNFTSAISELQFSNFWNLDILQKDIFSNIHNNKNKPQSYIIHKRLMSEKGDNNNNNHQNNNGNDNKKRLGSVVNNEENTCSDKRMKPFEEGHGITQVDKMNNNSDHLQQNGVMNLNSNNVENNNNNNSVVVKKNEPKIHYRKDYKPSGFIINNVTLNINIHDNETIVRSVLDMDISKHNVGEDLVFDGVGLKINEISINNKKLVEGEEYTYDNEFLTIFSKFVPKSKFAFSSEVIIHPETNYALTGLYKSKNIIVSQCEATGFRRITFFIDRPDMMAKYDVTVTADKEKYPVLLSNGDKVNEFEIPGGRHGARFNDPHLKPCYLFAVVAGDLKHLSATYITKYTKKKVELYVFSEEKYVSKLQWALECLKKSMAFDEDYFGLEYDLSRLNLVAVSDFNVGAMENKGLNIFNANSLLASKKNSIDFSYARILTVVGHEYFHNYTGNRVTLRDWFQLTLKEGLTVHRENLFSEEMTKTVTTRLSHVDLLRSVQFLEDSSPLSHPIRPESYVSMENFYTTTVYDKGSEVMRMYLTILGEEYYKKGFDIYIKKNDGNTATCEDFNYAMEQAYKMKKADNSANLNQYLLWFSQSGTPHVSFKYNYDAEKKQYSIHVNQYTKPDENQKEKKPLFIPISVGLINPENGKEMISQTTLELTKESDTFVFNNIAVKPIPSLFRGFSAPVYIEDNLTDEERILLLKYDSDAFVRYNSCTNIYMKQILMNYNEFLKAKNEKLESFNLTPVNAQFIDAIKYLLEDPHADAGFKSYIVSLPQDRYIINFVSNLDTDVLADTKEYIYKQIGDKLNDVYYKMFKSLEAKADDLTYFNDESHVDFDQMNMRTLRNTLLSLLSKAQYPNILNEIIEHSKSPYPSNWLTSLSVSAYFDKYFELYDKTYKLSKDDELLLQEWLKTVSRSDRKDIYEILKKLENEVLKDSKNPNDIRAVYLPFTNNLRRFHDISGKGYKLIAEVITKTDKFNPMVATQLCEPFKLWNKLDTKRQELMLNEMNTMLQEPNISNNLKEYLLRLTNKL

The assay has as its target Aminopeptidase N (Plasmodium falciparum (isolate 3D7)) (UniProt O96935). As to the kind of experiment: P. falciparum M1AAP inhibitors, biochemical, fluorogenic H-Leu-NHMec substrate, 1536-well (AID 1445).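 Note: plate controls were DMSO full reaction for no effect and no enzyme background for full effect.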 As to conditions: recombinant M1AAP, H-Leu-NHMec fluorogenic kinetic assay; at 30 µM, hits give high values unless noted.
As for `O=C(Oc1c(Cl)cc(Cl)c2ccccc12)N1CCCC1`, the inhibition is 13.6%.
Consider `CCOc1cc(/C=C2\SC(=Nc3ccccc3)N(c3ccccc3)C2=O)ccc1OCC(=O)O`, for which the inhibition is 8.93%.
Next, `CCSc1nc2ccccc2n1CC(=O)N1CCOCC1`: 8.83%; `NS(=O)(=O)c1ccc(-c2ccc(/C=N/NC(=O)c3ccccc3O)o2)cc1`: 11.7%; `COc1ccc2cc(CN(C(=O)Nc3ccccc3)C3CCCC3)c(=O)[nH]c2c1`: 10.9%.
Consider `COc1ccccc1C(=O)Oc1cc(N)n(S(=O)(=O)c2ccccc2)n1`, for which the inhibition is 11.1%.
Take `CCC(=O)c1c(NC(C)C)cc(C)oc1=O`: the inhibition is 2.35%.
As for `Cc1c(N2C(=O)/C(=C/c3ccccc3)SC2=S)c(=O)n(-c2ccccc2)n1C`, the inhibition is 13.6%.
Take `Cc1noc(NS(=O)(=O)c2ccc(NC(=O)CCN3C(=O)c4ccccc4C3=O)cc2)c1C`: the inhibition was 12.8%.
Take `COc1cccc(NC(=S)N(CCc2ccc(OC)c(OC)c2)Cc2ccccn2)c1`: the inhibition is 4.47%.
Turning to `O=c1[nH]c2cc(Cl)c([N+](=O)[O-])nc2[nH]1`, the inhibition is 11.7%.
For `CC1(C)CC(=O)c2cc(OCC(=O)NCCN3CCCc4ccccc43)ccc2O1`, the inhibition is 6.69%.
For the molecule `N=c1c(C(=O)NC2CCCC2)cc2c(=O)n3ccccc3nc2n1CCN1CCOCC1`, the inhibition is 12.5%.
Regarding `COc1cccc(C2=NN(C(=O)CCCC(=O)O)C(c3cccs3)C2)c1` (stereo not given), the inhibition is 2.4%.
Turning to `Cc1ccc(C(=O)ON=C2CCN(c3ccc([N+](=O)[O-])cc3)CC2)cc1`, the inhibition was 14.4%.
Regarding `Cc1cc2cc(CCNC(=O)c3ccc(S(=O)(=O)N4CCOCC4)cc3)c(=O)[nH]c2cc1C`, the inhibition is 0.05%.
As for `CCc1nnc(NS(=O)(=O)c2ccc(NC(=S)NC(=O)c3ccc(Br)cc3)cc2)s1`, the inhibition was 21.6%.
With `Cc1ccc(-c2cc(NC(=O)CSc3n[nH]c(N)n3)n(-c3ccccc3)n2)cc1`, the inhibition is 3.01%.
Take `COc1cc(/C=N/NC(=O)c2cccc(NC(=O)c3ccccc3Cl)c2)ccc1O`: the inhibition was 21.6%.
For the molecule `O=C1CCCc2oc3c(cc(NS(=O)(=O)c4ccc5c6c(cccc46)C(=O)N5)c4ccccc43)c21`, the inhibition was 3.6%.
Consider `CCCCCN(C(=O)NC(=O)Nc1ccccc1C)S(=O)(=O)c1ccccc1`, for which the inhibition is -0.93%.
Next, `CN(CC(=O)N1CCN(c2ccccn2)CC1)S(=O)(=O)c1cccc2nsnc12`: 3.43%; `Cc1cccc2c1Sc1ccccc1CC2=O`: 7.62%.
Consider `O=c1cc(-c2ccccc2Cl)oc2c(NS(=O)(=O)c3ccccc3C(F)(F)F)ccc(O)c12`, for which the inhibition was 10.4%.
For the molecule `CC(=O)Nc1ccc(NC(=O)CSc2nc3nc(-c4cccs4)cc(C(F)(F)F)c3c(=O)[nH]2)cc1`, the inhibition was 13.8%.
In the case of `C=CCn1c(CNC(=O)c2ccccc2F)nnc1SCc1nc2ccccc2c(=O)[nH]1`, the inhibition was 7.18%.
`COc1ccc(NC(=O)Nc2ccc(OCC(=O)N3CCOCC3)cc2)cc1OC`: the inhibition is 0.44%.
Regarding `CCOc1ccc(C(=O)NC2CCN(C(=S)NCc3ccco3)CC2)cc1`, the inhibition was 11.3%.
`CCOP(=O)(OCC)c1nc(-c2cccc3ccccc23)oc1N1CCCCC1`: the inhibition is 15.6%.
In the case of `COc1ccccc1NS(=O)(=O)c1ccc(Cl)c(NC(=O)CN2C(=O)c3ccccc3C2=O)c1`, the inhibition is 11.8%.
With `O=CN1CCN(C(=O)COc2ccc(Cl)cc2Br)CC1`, the inhibition is 1.29%.
Regarding `O=S(=O)(Nc1ccc(-c2nc3cccnc3s2)cc1)c1ccc(Cl)s1`, the inhibition is 13.1%.
Take `CCOc1ccc(C2c3c(oc4ccccc4c3=O)C(=O)N2CCCN2CCOCC2)cc1` (stereo not given): the inhibition was 2.52%.
Regarding `CC(=O)CSc1nc(-c2cccs2)c(C#N)c(=O)[nH]1`, the inhibition is 7.78%.
Next, `CN(C)CC(C)(C)CNC(=S)Nc1ccc(S(=O)(=O)N2CCOCC2)cc1`: 2.96%.
Next, `CCS(=O)(=O)N1CCC(C(=O)NCc2cccc(OC)c2)CC1`: -2.58%; `COc1ccc(/C=C2\SC(=O)N(CCC(=O)Nc3ccccc3)C2=O)cc1OC`: 7.25%.
For `COc1ccc(NC(=O)CSc2ccc(-c3cccs3)nn2)c(OC)c1`, the inhibition was 4.92%.
As for `CCCOC(=O)Nc1nc2ccccc2o1`, the figure is -8.89%; as for `CCN(CC)S(=O)(=O)c1ccc(N/N=C/c2ccccc2OCC(=O)O)c([N+](=O)[O-])c1`, 11.3%; as for `Cc1nn(-c2ccccc2)c(Cl)c1C(=O)N(C)c1nc(-c2ccc(F)cc2)cs1`, -3.58%.
As for `NC(=O)N/N=C/c1ccccc1OC(=O)c1ccccc1Br`, the figure is 0.59%; as for `COCCNc1cc(C)c(C#N)c2nc3ccccc3n12`, -4.32%; as for `COc1ccc(/C=N/N2C(=O)CSC2=S)cc1`, 10.4%.
Turning to `COc1ccc(N=Cc2cc(Cc3ccccc3Cl)cc([N+](=O)[O-])c2O)cc1OC`, the inhibition was 10.4%.
Regarding `COc1cccc(C2c3[nH]c4ccccc4c3CCN2Cc2cccn2-c2ncccn2)c1` (stereo not given), the inhibition was 1.34%.
For the molecule `O=C(N/N=C/c1ccccn1)c1cc(-c2ccccc2)nc2ccccc12`, the inhibition was -10.8%.
As to `Cc1cccc(N2C(N)=C(C#N)C(C#N)(C#N)C2c2ccccc2)c1` (stereo not given), the inhibition was 7.85%.
As to `O=C(NC(=S)Nc1ccccc1C(F)(F)F)c1ccccc1F`, the inhibition is -0.76%.
As to `COc1ccc(C(=O)NNC(=O)Nc2ccc(C)cc2)cc1`, the inhibition is -2.61%.
For the molecule `CCCN1C(=O)/C(=C/c2ccco2)SC1=Nc1ccc(OC)cc1`, the inhibition was 8.83%.
For the molecule `CCOc1cc(C=C2C(=O)c3ccccc3C2=O)ccc1OCC(=O)Nc1ccc(C)cc1`, the inhibition was 2.91%.
Consider `O=Cc1c(OCc2ccccc2)ccc2ccccc12`, for which the inhibition is 16.3%.
Take `CC1CCCCN1C(=O)c1cc2nc(-c3ccccc3)cc(-c3ccccc3)n2n1` (stereo not given): the inhibition is 2.04%.
Consider `OC1=C(O)c2nc3ccccc3nc21`, for which the inhibition is -5.83%.
`COC(=O)N/N=C/c1cc(OC)c(O)c([N+](=O)[O-])c1`: the inhibition is 14.3%.
As to `CCN(CC)Cc1c(O)c(Cl)cc2c(C)c(C)c(=O)oc12`, the inhibition is 23.6% (active).
Turning to `CC(C)NS(=O)(=O)c1ccc(CCC(=O)Nc2ccc3c(c2)OCO3)cc1`, the inhibition is 9.11%.
Regarding `Cc1cc(C)nc(NS(=O)(=O)c2cccs2)c1`, the inhibition is -0.13%.
In the case of `N#C/C(=N\Nc1ccccc1Cl)C(=O)c1ccccc1`, the inhibition was 12.7%.
`CCCCc1cc(=O)oc2cc(OCc3nn[nH]n3)c(Cl)cc12`: the inhibition is 6.21%.
Take `COC(=O)c1nc(N)sc1-c1ccc(Cl)cc1`: the inhibition was 7.93%.
As for `COc1ccc(C(=O)Nc2cc(=O)n(C)c(=O)n2C)cc1`, the figure is 4.18%.
For the molecule `COc1ccc(C(=O)NCCCN2CCOCC2)cc1S(=O)(=O)N1CCCc2ccccc21`, the inhibition is -1.32%.
In the case of `COc1ccc(CCNC(=O)C(C)Sc2ccccc2)cc1OC` (stereo not given), the inhibition was -0.82%.
Consider `CCSC1=NSC2=NC(=O)/C(=C\c3coc4ccccc4c3=O)C(=N)N12`, for which the inhibition was 19.9%.
On to `O=C1CCn2nc(-c3ccc(Cl)cc3)cc2N1`, for which the inhibition was 0.78%.
Next, `CCn1ccnc1CN(C)Cc1nc(-c2cccc(Cl)c2)no1`: -7.75%; `O=C(COc1ccc(Cl)cc1)NNC(=O)c1cccnc1`: 3.11%.
As to `Cn1c(=O)n(CCc2ccccc2)c(=O)c2c1ncn2Cc1ccccc1`, the inhibition is 2.43%.
Next, `Cc1ccc(-c2cc(-c3ccccc3)c3c(N)c(S(C)(=O)=O)sc3n2)cc1`: 14.5%; `Cc1nc(COC(=O)c2ccc(CO)cc2)cs1`: 4.37%; `COn1c(SCc2cccnc2)nc2ccccc2c1=O`: -0.13%.
For `O=C(O)c1cccc(CSc2n[nH]c(-c3ccc(Cl)cc3Cl)n2)c1`, the inhibition is 7.08%.
Regarding `CCN1C(=O)/C(=C2\SC(=S)N(CCCOC)C2=O)c2ccccc21`, the inhibition is 0.63%.
As to `CCC(C)(C)NC(=O)CN(Cc1ccccc1Cl)C(=O)CCC(=O)Nc1cc(C)ccn1`, the inhibition is 1.69%.
Next, `Cn1c(O)c(C=NCC2CCNCC2)c(=O)n(C)c1=O`: -0.42%; `O=C(CCc1nc2ccccc2[nH]1)Nc1ccccc1F`: -0.01%.
With `O=C(NN1C(=O)C2C3C=CC(O3)C2C1=O)c1cccc(O)c1` (stereo not given), the inhibition was 6.69%.
As for `Cc1cc(C(=O)OCC(=O)NCc2ccc(Cl)cc2)c(C)o1`, the inhibition is -6.7%.
Next, `CCn1c(COc2ccc(=O)n(-c3ccccc3)n2)nnc1SCc1ccccc1`: 1.85%.
For `CCCCC(CC)CNC(=O)C1CCCN(S(=O)(=O)c2cnc[nH]2)C1` (stereo not given), the inhibition is 24.2% (active).
Take `COc1ccc(-c2csc(/C(C#N)=C\c3ccc(O)c([N+](=O)[O-])c3)n2)cc1OC`: the inhibition was 3.12%.
As for `CCC(C)(C)NC(=O)C(c1cccnc1)N(C(=O)c1csnn1)c1ccccc1` (stereo not given), the figure is -0.28%; as for `Cc1nc(N)nc(-c2ccccc2O)n1`, 7.96%.
As to `CN(C)c1ccc(NC(=O)CSc2nc(N)c(C(=O)Nc3ccc(N(C)C)cc3)s2)cc1`, the inhibition is -0.46%.
Turning to `O=C(N/N=C/c1ccco1)c1ccn[nH]1`, the inhibition was 7.66%.
Next, `O=C(N/N=C/c1cc(Cl)cc([N+](=O)[O-])c1O)C1CC1`: 29.8%.
As to `O=S(=O)(Nc1nc2ccccc2[nH]1)c1ccccc1`, the inhibition was 1.84%.
On to `COC(=O)CP(=O)(c1ccccc1)c1ccccc1`, for which the inhibition is 6.71%.
Next, `CC(C)(C)NS(=O)(=O)c1ccc(CCC(=O)NCc2ccc3c(c2)OCO3)cc1`: 18.7%; `NC(=O)C(=O)N/N=C/c1c(F)c(F)c(F)c(F)c1F`: 13.6%; `CCc1cccc(C)c1NC(=O)COC(=O)c1ccc2c(c1)S(=O)(=O)c1ccccc1C2=O`: 1.58%.
For the molecule `COc1ccc(NC(=O)c2oc3ccccc3c2NC(=O)c2ccc3c(c2)OCO3)cc1`, the inhibition was 2.18%.
As for `Cc1ccnc2nc(C(=O)Nc3ccc(S(=O)(=O)N4CCCC4)cc3)nn12`, the figure is -4.02%.
